SARS PLpro yeast: SARS-CoV PLP inhibition in yeast; S. cerevisiae expressing SARS-CoV PLpro, growth rescue; Potency, µM (titrated, usually from 32.9 µM), usual class: activators; 330,000 compounds, 0.19% hits; calls by dose curve; also: nearly all actives have a fitted effect of over 55% in size
HCMV antiviral: inhibitors of human cytomegalovirus | AID 1259415 | activity change, negative = inhibition, % at 57.5 µM | 410,000 compounds, 4.5% hits | HFF cells, HCMV-luciferase reporter, 72 h; active compounds read low; in the data active = activity change below about -60%; inconclusive = no clear call, values can overlap the other calls; inactive = above about -39%
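Steps: HFFs plated, 16 h 37C; compounds added; HCMV-luciferase added to MOI 1 PFU/cell; 72 h 37C; OneGlo reagent, 5 min room temperature; luminescence read, normalized to controls.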
Sm TGR inh: blocks Schistosoma mansoni thioredoxin glutathione reductase; Q962Y6; purified TGR, DTNB reduction, TNB absorbance 405 nm; Potency, µM (highest dose often 114 µM), hits mostly inhibitors; 360,000 compounds, 3% hits; also: nearly all actives have a fitted effect of over 60% in size
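TGR 20 nM + NADPH 100 uM (dispensed conc.), cpd preinc 15 min RT; start with NADPH (500 uM addition) then DTNB (15 mM addition). Kinetic TNB absorbance, 405 nm filter. Four-parameter Hill fit across titration.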
Pf growth 96h: P. falciparum growth inhibition at 96 hours; Potency, µM (doses to about 28.7 µM), usual class: inhibitors; 320,000 compounds, 6.9% hits; P. falciparum luciferase reporter growth, 96 h
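P. falciparum expressing integrated firefly luciferase grown in erythrocytes (2% hematocrit, 0.05% parasitemia final) with compounds for 96 hours at 37 C, 5% CO2. Growth inhibition read as loss of luminescence after adding luciferase detection reagent.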
HCV inh: HCV inhibition; Huh7.5.1 HCVcc-Cre infection, luciferase reporter, 44 h; 340,000 compounds, 3.4% hits; Potency, µM (highest dose often 41.8 µM), most hits filed as inhibitors
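Antiviral activity was scored by luciferase reporter output from cells infected with HCVcc-Cre (~0.5 moi) in presence of compound, 44 h infection period, cells seeded 1,000/well 4 h prior.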
Pf growth 48h: P. falciparum growth inhibition at 48 hours (one generation); P. falciparum luciferase growth in erythrocytes, 48 h; Potency, µM (series often up to 28.7 µM), usual class: inhibitors; 310,000 compounds, 5.9% hits
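Here the parasites carry a stable luciferase gene and grow inside erythrocytes in Albumax-based RPMI medium with compound for one erythrocytic cycle. Activity is scored as loss of luminescent signal.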
Large screens that a line does not name were inactive. Sampled rows, rich in hits. Any-hit rate of the full collection: about 15%. Unless noted, calls follow the shape of the dose curve; as a rule, active = well fitted curve in the direction sought with a large enough effect; inconclusive = small, poorly fitted or top-dose-only effect, or another doubt; inactive = no such curve, though single readings can be large; an effect the other way counts as inactive or inconclusive.

CCn1c(SCC(=O)N/N=C/C=C/c2ccco2)nnc1-c1ccc(OC)cc1	HCMV antiviral inconclusive, Sm TGR inh 32µM, Pf growth 96h inconclusive
CCSc1nnc2c(n1)OC(c1sccc1C)N(C(C)=O)c1ccccc1-2 (configuration not stated)	HCMV antiviral -60.1 (no result: SARS PLpro yeast, Pf growth 96h, HCV inh, Pf growth 48h)
CCOc1ccc(Nc2cc(C)nc3c(C)cccc23)cc1	HCMV antiviral -76, HCV inh inconclusive, Pf growth 48h inconclusive
Cc1nc2cc(-c3ccc(Br)cc3)[nH]n2c(=O)c1Cl	Pf growth 96h 9.3µM, Pf growth 48h inconclusive
CCOC(=O)C1=C(C)NC2=C(C(=O)CC(C)(C)C2)C1c1ccc2c(c1)CCCN2C (configuration not stated)	HCV inh inconclusive, Pf growth 48h 13.1µM
CCOc1cc2c(cc1OCC)-n1cccc1C(c1ccccc1O)NC2 (configuration not stated)	Pf growth 48h 8.28µM
CCOC(=O)c1nn(-c2cccc(C)c2)c2nnc(Cc3ccc(C)cc3)c(=O)n12	none
CCOc1ccc(NCc2nnc(SCC(=O)Nc3cc(C)on3)n2-c2ccccc2OC)cc1	HCV inh inconclusive, Pf growth 48h inconclusive
COc1ccc(-n2cc(C(=O)Nc3ccccc3C#N)c3ccccc3c2=O)cc1	none (no result: SARS PLpro yeast, Pf growth 96h, HCV inh, Pf growth 48h)
FC(F)(F)c1cccc(Nc2c3c(nc4ccc(Cl)cc24)CCC3)c1	HCMV antiviral -76 (no result: SARS PLpro yeast, Pf growth 96h, HCV inh, Pf growth 48h)
Cc1cc(CN(C)Cc2ccc(OCC(O)CN(C)Cc3ccccc3)cc2)on1 (configuration not stated)	Pf growth 96h inconclusive
CC(OC(=O)Cn1[nH]c(=O)c2ccccc2c1=O)C(=O)c1ccccc1 (configuration not stated)	none
Cc1ccc(OCc2cnc(Cl)s2)c(C)c1	HCMV antiviral inconclusive
CCOc1ccc(NCc2nnc(SCC(=O)Nc3cc(C)on3)n2-c2ccc(OC)cc2)cc1	Pf growth 96h inconclusive, Pf growth 48h 13.1µM (no result: HCMV antiviral)
CCCCN(Cc1ccccc1)S(=O)(=O)c1ccc2c(c1)CC(C)N2C(=O)CC (configuration not stated)	none (no result: SARS PLpro yeast, Pf growth 96h, HCV inh, Pf growth 48h)
CCc1ccc(S(=O)(=O)NCc2nc3cccnc3n2Cc2ccccc2Cl)cc1	HCMV antiviral inconclusive (no result: SARS PLpro yeast, Pf growth 96h, HCV inh, Pf growth 48h)
Cc1cc(C(=O)CN2C(=O)C(=O)N(CC(C)C)C2=O)c(C)n1C1CC1	none
COc1cc2c(cc1OC)C1[C@H]3C(=CC[C@H]1OC2O)CCN3C (some centres not stated)	HCMV antiviral -102.6 (no result: Sm TGR inh, Pf growth 96h, Pf growth 48h)
CC1=C(C(=O)OC(C)C)C(c2ccc(N(C)C)cc2)C2=C(CC(C)(C)CC2=O)N1 (configuration not stated)	HCV inh inconclusive, Pf growth 48h inconclusive
Cc1c(S(=O)(=O)N2CCOCC2)c(=O)n(C)c(=O)n1C	none
Nc1cc(N)c(OCC(F)(F)F)cc1OCC(F)(F)F	Sm TGR inh 1.12µM (no result: HCMV antiviral)
Cc1n[nH]c(=O)c2c(NC(=O)CSc3nnnn3-c3ccc(O)cc3)oc(C)c12	HCMV antiviral -67.1, Sm TGR inh inconclusive
Cc1cccc(-c2cc(C(=O)NCCCn3ccnc3)c3ccccc3n2)c1	Pf growth 96h inconclusive, Pf growth 48h inconclusive (no result: HCMV antiviral, HCV inh)
CCSc1ncc(Cl)c(C(=O)Nc2ccc(S(=O)(=O)N3CCCCC3)cc2)n1	HCMV antiviral inconclusive (no result: SARS PLpro yeast, Pf growth 96h, HCV inh, Pf growth 48h)
CCOc1cc2c(cc1OCC)-n1cccc1C(c1cccc(F)c1F)NC2 (configuration not stated)	Pf growth 96h inconclusive, Pf growth 48h inconclusive
CN(Cc1ccccc1)CC(O)COc1ccc(CNCCc2cccnc2)cc1 (configuration not stated)	HCMV antiviral inconclusive, Sm TGR inh inconclusive, HCV inh inconclusive, Pf growth 48h 5.22µM
CCN(CC(=O)NC(C)(C)C)C(=O)COc1c(Cl)cc(Cl)c2ccc(C)nc12	HCMV antiviral inconclusive, Sm TGR inh 16µM, Pf growth 96h inconclusive, HCV inh inconclusive, Pf growth 48h inconclusive
COCC(=O)Nc1c(I)c(C(=O)NC[C@@H](O)CO)c(I)c(C(=O)N(C)C[C@@H](O)CO)c1I	none (no result: SARS PLpro yeast, HCMV antiviral, Sm TGR inh, HCV inh)
Cc1[nH]c2ccccc2c1C(=O)C(=O)NCc1nnnn1-c1ccc(F)c(F)c1	none (no result: SARS PLpro yeast, Sm TGR inh, Pf growth 96h, HCV inh, Pf growth 48h)
OC[C@@H]1CN(Cc2cccnc2)C[C@H](n2cnc3c(N4CCN(c5ccccc5)CC4)ncnc32)O1	none (no result: SARS PLpro yeast, Sm TGR inh, Pf growth 96h, HCV inh, Pf growth 48h)
Fc1ccc(F)c(Nc2c3c(nc4ccc(Cl)cc24)CCC3)c1	HCMV antiviral -69 (no result: SARS PLpro yeast, Pf growth 96h, HCV inh, Pf growth 48h)
Cc1cccc(C(=O)NC2CCN(C(=O)NCc3ccccc3)CC2)c1	Sm TGR inh 11.2µM
COc1cc2c(cc1NC(=O)COC(=O)c1ccccc1)oc1ccccc12	none (no result: HCMV antiviral, Sm TGR inh, HCV inh)
Cc1nc2c(N)nn(C)c2nc1C	none (no result: SARS PLpro yeast, Sm TGR inh, Pf growth 96h, HCV inh, Pf growth 48h)
COC(=O)C1=C(C)Nc2nc3ccccc3n2C1c1cc(OC)c(OC)c(OC)c1 (configuration not stated)	Pf growth 96h inconclusive, Pf growth 48h 1.85µM
O=C(C1CCN(S(=O)(=O)c2cccc3nonc23)CC1)N1CCN(c2cccc(Cl)c2)CC1	none (no result: SARS PLpro yeast, Pf growth 96h, HCV inh, Pf growth 48h)
Cc1c(S(=O)(=O)N2CCN(C(c3ccccc3)c3ccccc3)CC2)c(=O)n(C)c(=O)n1C	Pf growth 96h 2.33µM, Pf growth 48h 1.65µM
O=C(Nc1ccc(F)cc1)C1CCCN(S(=O)(=O)c2cccc3nonc23)C1 (configuration not stated)	HCMV antiviral inconclusive, Pf growth 96h 3.7µM
CCOc1cc2c(cc1OCC)-n1cccc1C(c1ccccc1OC)NC2 (configuration not stated)	HCMV antiviral inconclusive, Pf growth 48h 10.4µM
CC(=NNc1cc(C)c2cc(C)ccc2n1)c1ccccn1	HCMV antiviral -100 (no result: SARS PLpro yeast, Sm TGR inh, Pf growth 96h, HCV inh, Pf growth 48h)
CCOc1ccccc1NC(=O)N1c2ccccc2Sc2ccccc21	none (no result: SARS PLpro yeast, Pf growth 96h, HCV inh, Pf growth 48h)
CCOc1ccc(Nc2cc(=O)oc3ccccc23)cc1	HCMV antiviral inconclusive, Pf growth 96h 1.7µM, Pf growth 48h 1.3µM
Cc1sc(NC(=O)c2ccccc2)c(C(=O)N2CCN(C)CC2)c1C	none (no result: Pf growth 96h)
Cc1ccc(-c2cc(C(=O)NCCCn3ccnc3)c3cc(Br)ccc3n2)o1	Sm TGR inh 1.6µM, Pf growth 96h inconclusive, Pf growth 48h 9.3µM (no result: HCMV antiviral)
COc1ccc(NC(=O)CN(C)S(=O)(=O)c2ccc3c(c2)c(=O)n(C)c(=O)n3C)cc1	Pf growth 96h 13µM
CCOc1cc(/C=C(/NC(C)=O)C(=O)O)cc(Cl)c1OCc1cccc(Br)c1	none
O=C(CCC(=O)N1CCSc2ccccc21)NC1CCCCC1	Pf growth 96h inconclusive
O=C(NC1CCCC1)C1CCN(C(=O)NCc2ccccc2)CC1	HCMV antiviral -62.5

Assay outcomes from PubChem.
